About 980 (75%) of roughly 1,300 compounds were called active. Roughly 4% stayed inconclusive and do not appear here. The list shows a part of the results. Residues, ends and D or L forms follow the SMILES beside them. *: point of attachment. Cbz = O=C(OCc1ccccc1)*

The target in this test is Sulfhydryl oxidase 1 (Homo sapiens) (UniProt O00391). The test is described as follows: QSOX1 enzyme inhibitors, primary screen, biochemical, HyperBlu H2O2 luminescence, HTS (AID 1347420). Note: values above 100% were filed as inconclusive. The conditions noted are these: recombinant QSOX1, HyperBlu H2O2 luminescence; at 12.5 µM; active compounds read high; active = any value above zero.
Chain of Sulfhydryl oxidase 1 (Homo sapiens) (O00391 whole entry, looked up): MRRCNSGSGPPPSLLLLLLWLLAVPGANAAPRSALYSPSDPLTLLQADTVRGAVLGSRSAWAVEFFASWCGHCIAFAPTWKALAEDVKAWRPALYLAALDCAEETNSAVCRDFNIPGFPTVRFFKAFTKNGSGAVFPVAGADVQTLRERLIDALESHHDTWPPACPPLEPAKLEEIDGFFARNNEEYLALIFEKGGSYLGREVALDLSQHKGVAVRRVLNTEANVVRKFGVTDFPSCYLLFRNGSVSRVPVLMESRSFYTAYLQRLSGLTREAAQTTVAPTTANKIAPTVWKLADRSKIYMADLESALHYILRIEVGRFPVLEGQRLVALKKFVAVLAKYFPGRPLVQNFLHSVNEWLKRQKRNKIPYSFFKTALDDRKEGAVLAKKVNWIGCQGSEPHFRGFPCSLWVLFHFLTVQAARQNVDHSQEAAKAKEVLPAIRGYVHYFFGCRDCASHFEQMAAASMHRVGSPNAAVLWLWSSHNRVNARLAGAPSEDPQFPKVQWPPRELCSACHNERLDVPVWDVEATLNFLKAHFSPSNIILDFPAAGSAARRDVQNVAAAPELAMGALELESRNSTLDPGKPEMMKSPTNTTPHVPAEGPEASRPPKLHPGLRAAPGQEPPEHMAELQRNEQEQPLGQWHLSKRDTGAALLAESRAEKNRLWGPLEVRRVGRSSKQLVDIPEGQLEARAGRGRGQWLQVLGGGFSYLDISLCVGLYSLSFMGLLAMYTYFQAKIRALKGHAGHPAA
Turning to `CC(=O)O[C@H]1CC2(C)[C@@H](C[C@@H](O)[C@H]3[C@@]4(C)CC[C@@H](O)[C@@H](C)[C@@H]4CC[C@@]32C)/C1=C(/CCC=C(C)C)C(=O)O` (stereo partly drawn), the inhibition was 15.9% (active). `CCn1ccnc1CC1COc2ccccc2O1` (stereo not drawn): the inhibition was -2.8% (inactive). With `CC(C)NC[C@H](O)COc1cccc2ccccc12` the figure was -5.6% (inactive); with `CN1CCN(C2Cc3ccccc3Sc3ccc(Cl)cc32)CC1` (stereo not drawn), 1.9% (active).

As for `O=C1/C(=C/c2ccsc2)CC/C1=C\c1cccs1`, the inhibition was 17.5% (active). As to `CCN(CC)CCn1c(=O)c(Cc2ccc(OC)cc2)nc2ccccc21`, the inhibition is 11.3% (active). As for `NS(=O)(=O)C#Cc1ccccc1`, the inhibition is 7% (active). Turning to `COc1ccc(NC=O)c(C(=O)CCNC(C)=O)c1`, the inhibition was -9.8% (inactive). As for `Cc1ccccc1N1C(=O)c2cc(S(N)(=O)=O)c(Cl)cc2NC1C` (stereo not drawn), the inhibition was 9.2% (active). Regarding `NCCCNCCSP(=O)(O)O`, the inhibition is 7.6% (active).

Turning to `O=[N+]([O-])c1ccc(-c2nc(-c3ccc(F)cc3)c(-c3ccncc3)[nH]2)cc1`, the inhibition is 92.4% (active). On to `CCN1C(=O)C=CC1=O`, for which the inhibition was 12.3% (active).

Consider `COc1cc2nc(N3CCN(C(=O)C4COc5ccccc5O4)CC3)nc(N)c2cc1OC` (stereo not drawn), for which the inhibition is 11.9% (active).

With `CC(N)=O`, the inhibition is 37.1% (active). Next, `C=CCc1ccccc1OCC(O)CNC(C)C` (stereo not drawn): 1.7% (active); `Brc1c(Br)c(Br)c2[nH]cnc2c1Br`: 18.9% (active); `COc1ccc2c(c1)CCC1C2CC[C@@]2(C)C1CC[C@@H]2NCCCCCCN1C(=O)CCC1=O` (stereo partly drawn): 8.2% (active).

Regarding `O=C(O)[C@@H]1C[C@@H](C(=O)O)N1`, the inhibition was 4.5% (active). With `COc1cccc(OC)c1OCCNCC1COc2ccccc2O1` (stereo not drawn) the figure was 23.5% (active); with `CN(C)S(=O)(=O)c1ccc2c(c1)/C(=C/c1cc3c([nH]1)CCCC3)C(=O)N2`, 52.1% (active); with `COc1ccc([C@@H]2Sc3ccccc3N(CCN(C)C)C(=O)[C@@H]2OC(C)=O)cc1`, 10.6% (active).

`NC(N)=N/N=C/c1c(Cl)cccc1Cl`: the inhibition was -6.1% (inactive).

As to `CCN(CC)C(=O)c1ccc(O)c(OC)c1`, the inhibition was 17.3% (active).

Take `CCN(Cc1ccncc1)C(=O)C(CO)c1ccccc1` (stereo not drawn): the inhibition was 1.5% (active). Next, `Clc1ccccc1C(c1ccccc1)(c1ccccc1)n1ccnc1`: -1.8% (inactive); `Clc1ccc2c(c1)N=C(N1CCNCC1)c1ccccc1N2`: 69.5% (active).

On to `NC(N)=NC(=O)c1nc(Cl)c(N)nc1N`, for which the inhibition was 20.2% (active). With `COC(=O)C(N)Cc1ccc(Cl)cc1` (stereo not drawn), the inhibition was -8.3% (inactive). Turning to `NC(=NCc1ccccc1)NC(=O)c1nc(Cl)c(N)nc1N`, the inhibition is 3.9% (active). With `NC(N)=N[C@@H](CCC(=O)O)C(=O)O` the figure was 10.9% (active); with `CCCn1cnc2c1c(=O)n(CCCCC(C)=O)c(=O)n2C`, 5.2% (active). As for `O=c1c(-c2ccc(O)cc2)coc2cc(O)ccc12`, the inhibition was 32.4% (active). Next, `CN1C2CCC1CC(OC(=O)c1c[nH]c3ccccc13)C2` (stereo not drawn): 8.4% (active). As for `NC(N)=NCCC[C@H](N)C(=O)O`, the inhibition was -5.3% (inactive).

On to `CO[C@@]1(NC(=O)CSCC#N)C(=O)N2C(C(=O)O)=C(CSc3nnnn3C)CS[C@@H]21`, for which the inhibition was 10% (active). Take `O=c1cc(O)cc(/C=C/c2ccc(O)c(O)c2)o1`: the inhibition is 84.2% (active).

Regarding `Cc1cnc(C(=O)NCCc2ccc(S(=O)(=O)NC(=O)NC3CCCCC3)cc2)cn1`, the inhibition was -6.9% (inactive).

`Nc1ncnc2c1c(I)cn2[C@@H]1C[C@H](N)[C@@H](O)[C@H]1O`: the inhibition is 22.5% (active). With `O=c1[nH]c(=O)c2nc3ccccc3nc2[nH]1` the figure was 3.9% (active); with `Nc1ncnc2c1ncn2[C@@H]1O[C@H](COP(=O)(O)CP(=O)(O)OP(=O)(O)O)[C@H](O)C1O` (stereo partly drawn), 13.7% (active).

With `CN1CC(O)C(O)C(O)C1CO` (stereo not drawn), the inhibition was 11.1% (active). `N[C@H](C(=O)O)[C@H](O)C(=O)O`: the inhibition was -0.9% (inactive). Take `NC(=O)NO`: the inhibition is 11.4% (active).

For the molecule `Nc1nc(OCc2ccccc2)c2[nH]cnc2n1`, the inhibition is 5.5% (active). `OC[C@H]1O[C@@H](n2cnc3c(NC4CCCC4)ncnc32)C(O)[C@H]1O` (stereo partly drawn): the inhibition is 4% (active). Take `Oc1cc2c(cc1O)C(c1ccccc1)CNCC2` (stereo not drawn): the inhibition was 57.5% (active). For `C(=C\c1ccccc1)/CN1CCN(C(c2ccccc2)c2ccccc2)CC1`, the inhibition is -9.7% (inactive). Take `CC(=O)N[C@@H](Cc1c[nH]c2ccccc12)C(=O)OCc1cc(C(F)(F)F)cc(C(F)(F)F)c1`: the inhibition is 4.9% (active). As to `NS(=O)(=O)c1cc2c(cc1Cl)NCNS2(=O)=O`, the inhibition was 9.5% (active).

For the molecule `CCCCCC(O)CCCC(=O)O` (stereo not drawn), the inhibition is -0.3% (inactive). As for `COc1cc2nc(N3CCN(C(=O)OCc4ccccc4)C(C(=O)NC(C)(C)C)C3)nc(N)c2cc1OC` (stereo not drawn), the inhibition was 0.6% (active).

For the molecule `COc1ccc2c(c1)c(CC(=O)O)c(C)n2C(=O)c1ccc(Cl)cc1`, the inhibition was 15.5% (active). With `COc1cc(C(O)CO)ccc1O` (stereo not drawn) the figure was 13.7% (active); with `CCc1cccc(N(C)C(N)=Nc2cccc3ccccc23)c1`, -10.9% (inactive).

As for `C#CCN(C)CCCOc1ccc(Cl)cc1Cl`, the inhibition was 6.1% (active). In the case of `CNCC[C@H](Oc1ccc(C(F)(F)F)cc1)c1ccccc1`, the inhibition is 0.1% (active).

With `CCCCNC(=O)NS(=O)(=O)c1ccc(C)cc1`, the inhibition was 10.2% (active). With `NC(=O)c1cn(Cc2c(F)cccc2F)nn1`, the inhibition is -7.2% (inactive).

Regarding `CC(C)NC[C@H](O)COc1ccc(CC(N)=O)cc1`, the inhibition is -4.6% (inactive).

`COc1cc2nc(N3CCN(C(=O)c4ccco4)CC3)nc(N)c2cc1OC`: the inhibition was 5.9% (active). In the case of `CN1C2CCC1CC(OC(=O)C(O)c1ccccc1)C2` (stereo not drawn), the inhibition was 6.4% (active).

`CC1CC2C3CCC4=CC(=O)C=C[C@]4(C)[C@@]3(F)[C@@H](O)C[C@]2(C)[C@@]1(O)C(=O)CO` (stereo partly drawn): the inhibition is 11.4% (active). In the case of `Nc1ccc(CCNc2ncnc3c2ncn3C2OC(CO)C(O)C2O)cc1` (stereo not drawn), the inhibition was 36.3% (active). As to `C[C@](N)(Cc1ccc(O)c(O)c1)C(=O)O`, the inhibition was 36.6% (active). On to `CC(C)C(=O)Nc1ccc([N+](=O)[O-])c(C(F)(F)F)c1`, for which the inhibition is 4.7% (active).

For the molecule `NCCCS(=O)(=O)O`, the inhibition was 14.2% (active). In the case of `COc1ccc(CCN(C)CCCC(C#N)(c2cc(OC)c(OC)c(OC)c2)C(C)C)cc1OC` (stereo not drawn), the inhibition was 17% (active). Regarding `c1ccc([C@H]2CN3CCSC3=N2)cc1`, the inhibition was 10.2% (active).

Consider `O=C1Nc2ccc(I)cc2/C1=C/c1cc(Br)c(O)c(Br)c1`, for which the inhibition was 97.8% (active). Next, `O=c1ccn([C@@H]2O[C@H](COP(=O)(O)OP(=O)(O)O)[C@@H](O)[C@H]2O)c(=O)[nH]1`: -0.8% (inactive); `FC(F)(F)c1ccccc1-n1ccnc1`: -11.4% (inactive). For the molecule `Nc1nc2ccc(OC(F)(F)F)cc2s1`, the inhibition was 7.2% (active). Consider `CC(C)[C@H](NC(=O)OCc1ccccc1)C(=O)N[C@H](C=O)Cc1ccccc1` (Cbz-Val-Phe-aldehyde), for which the inhibition was -15.7% (inactive). For the molecule `Clc1ccc(N2CCN(Cc3cc4ccccn4n3)CC2)cc1`, the inhibition was 63.8% (active).

On to `CN1CCN(c2nc3cc(C(F)(F)F)ccc3n3cccc23)CC1`, for which the inhibition is 12.2% (active). With `CCN(c1nc(N)c(C(=O)N=C(N)N)nc1Cl)C(C)C`, the inhibition is 22.6% (active).

As for `COCC(=O)O[C@]1(CCN(C)CCCc2nc3ccccc3[nH]2)CCc2cc(F)ccc2[C@@H]1C(C)C`, the inhibition is 2.9% (active). For `Cn1cnc2c(NCc3ccccc3)nc(NCCO)nc21`, the inhibition was 12.8% (active).

On to `CCn1cc(C(=O)O)c(=O)c2cc3c(cc21)OCO3`, for which the inhibition was -7.6% (inactive). On to `CN1CCN(C2=Nc3cc(Cl)ccc3Nc3ccccc32)CC1`, for which the inhibition is 78.4% (active). Regarding `COc1cc(C(O)CO)ccc1OS(=O)(=O)O` (stereo not drawn), the inhibition was 2.7% (active).

As to `COC(=O)C1=C(C)NC(C)=C([N+](=O)[O-])C1c1ccccc1C(F)(F)F` (stereo not drawn), the inhibition is 59.9% (active). As for `c1ccc(-c2ccccn2)nc1`, the inhibition is 7.1% (active).

Turning to `COc1ccc2c(c1OC)C(=O)O[C@@H]2[C@H]1c2c(cc3c(c2OC)OCO3)CCN1C`, the inhibition was 14.1% (active).

As for `NC(N)=NC(=O)Cc1c(Cl)cccc1Cl`, the inhibition is 16.4% (active). Consider `O=[N+]([O-])c1ccc(CSc2ncnc3c2ncn3[C@@H]2O[C@H](CO)[C@H](O)C2O)cc1` (stereo partly drawn), for which the inhibition was 33.9% (active).

Take `CN(CC[C@@H](Oc1ccc(C(F)(F)F)cc1)c1ccccc1)CC(=O)O`: the inhibition was 21.6% (active). `CCN(CC)CCNC(=O)c1ccc(NC(C)=O)cc1`: the inhibition is -4.7% (inactive).

As to `O=C1Cc2c([nH]c3ccc(Br)cc23)-c2ccccc2N1`, the inhibition is 1.7% (active).

Regarding `CCN(CC)CCCCCCCCOC(=O)c1cc(OC)c(OC)c(OC)c1`, the inhibition was 17.3% (active). On to `Nc1ccc2c3c(cccc13)C(=O)NC2=O`, for which the inhibition is 13.7% (active). `N[C@@H](Cc1ccc(O)c(I)c1)C(=O)O`: the inhibition was 14.8% (active).

Turning to `CCN1CCc2nc(N)oc2CC1`, the inhibition was 48.7% (active). As for `CNc1ncnc2c1ncn2[C@H]1C[C@H](OP(=O)(O)O)[C@@H](COP(=O)(O)O)O1`, the inhibition is 13.4% (active).

Turning to `N#C/C(=C\c1ccc(-c2cc(Cl)ccc2Cl)o1)C(=O)Nc1cccc2ncccc12`, the inhibition was 6.8% (active). Next, `NC[C@@H]1O[C@H](c2ccccc2)Cc2c1ccc(O)c2O`: 71.1% (active); `COc1ccc(CCn2nnnc2C2(c3ccc(C)cc3)CC2)cc1`: 14.5% (active). As to `Cc1cn([C@H]2C[C@@H](N=[N+]=[N-])[C@@H](CO)O2)c(=O)[nH]c1=O`, the inhibition is 18.1% (active).

In the case of `Cc1ccc(/C(=C\CN2CCCC2)c2ccccn2)cc1`, the inhibition was -62.9% (inactive). Regarding `Cc1cn([C@H]2C=C[C@@H](CO)O2)c(=O)[nH]c1=O`, the inhibition is 21.2% (active). Turning to `NCCS(=O)(=O)O`, the inhibition is 9.8% (active). Take `O=c1[nH]cnc2[nH]ncc12`: the inhibition is 19.2% (active). As to `O=C1NCc2c1c1c3ccccc3[nH]c1c1[nH]c3ccccc3c21`, the inhibition was 13.3% (active).

In the case of `COc1cc2c(c(OC)c1OC)-c1ccc(OC)c(=O)cc1[C@@H](NC(C)=O)CC2`, the inhibition was -1% (inactive).

In the case of `COc1ccc(-c2cc3ncc(C)n3c(Nc3ncccc3C(N)=O)n2)cc1OC`, the inhibition was 20.4% (active).

`CCOC(=O)C1=C(C)NC(C)=C(C(=O)OC)C1c1cccc([N+](=O)[O-])c1` (stereo not drawn): the inhibition was 14% (active). Consider `O=C(O)CCc1nc(-c2ccccc2)c(-c2ccccc2)o1`, for which the inhibition is -0.1% (inactive). Regarding `COc1cc([C@@H]2c3cc4c(cc3[C@H](O)C3COC(=O)[C@@H]32)OCO4)cc(OC)c1OC` (stereo partly drawn), the inhibition was 10.7% (active).

The values are drawn from PubChem BioAssay AID1347420 (Sanford-Burnham Center for Chemical Genomics, 2020).
